Inconclusive results are not listed. Activity calls are given as the source filed them. The call rests on the fitted dose curve; in most records, active means well fitted curve in the direction sought with a large enough effect; inconclusive means small, poorly fitted or top-dose-only effect, or another doubt; inactive means no such curve, though single readings can be large; an effect the other way counts as inactive or inconclusive.
Key:
[1] = target: Glutathione peroxidase 1 (Homo sapiens) (UniProt P07203); assay: Primary qHTS Assay for Inhibitors of Recombinant Selenoprotein Glutathione Peroxidase 1 (GPX1) (AID 1845191); further: nearly all actives have a fitted effect of over 65% in size; on activity, negative = inhibition: on the % scale 0 is the no-effect control and ±100 the full control effect
In short: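 NADPH consumption tracked by fluorescence at 340/450 nm between t=0 and t=15 min, room temperature. Final mix: 10 nM GPX1, 100 nM glutathione reductase, 1 mM GSH, 0.5 mM NADPH, 0.5 mM cumene hydroperoxide, 0.01% BSA; 30 min compound–enzyme preincubation.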

[2] = target: Luciferin 4-monooxygenase (Photinus pyralis) (UniProt P08659); assay: Primary firefly luciferase (FLuc) qHTS assay for identification of artifact compounds. (AID 1845220); further: nearly all actives have a fitted effect of over 60% in size;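 on activity change, negative = inhibition: series mostly up to about 54 µM; plate controls were DMSO vehicle for no effect and no enzyme for full effect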
In short: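 Cell-free, 1536-well qHTS. Buffer pH 7.6 with 0.01% Tween-20 and 0.05% BSA; 10 uM D-luciferin, 10 uM ATP; 10 nM P. pyralis luciferase; luminescence after 5 min.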

[3] = Primary fluorescence-based thiol-reactive (MSTI) qHTS assay for identification of artifact compounds. (AID 1845221); further: nearly all actives have a fitted effect of over 65% in size; further: potency means the concentration at half of the fitted maximal effect;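 on activity change, negative = thiol reactive: series mostly up to about 54 µM; thiol-reactive compounds lower the probe fluorescence signal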
In short: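 In PBS pH 7.4 with 2% DMSO, each compound met 4 uM MSTI for one hour at ambient temperature, shielded from light, before fluorescence detection.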

[4] = tested on: Nanoluciferase (engineered Oplophorus gracilirostris luciferase); assay: Primary Nanoluciferase (NLuc) qHTS assay for identification of artifact compounds. (AID 1845222);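 further: series mostly up to about 54 µM; 0% = DMSO and -100% = no enzyme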
In short: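 Compounds are pinned into diluted (1:55) conditioned medium of NLuc-expressing S16 cells and held 15 min at room temperature protected from light. Nano-Glo substrate follows, and luminescence is read 5 min later.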

[5] = Primary redox qHTS assay for identification of artifact compounds. (AID 1845223);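 further: 0% = DMSO and 100% = reference compound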
In short: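 Redox-cycling detection via DTT (250 uM final) oxidation coupled to Amplex Red (25 uM)/HRP (250 mU/mL) in HBSS. 15 min preincubation plus 30 min after DTT, room temperature. Ex/Em 525/598 nm; 4-parameter Hill fit against DMSO and 10 uM DA3003.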

[6] = target: Phospholipid hydroperoxide glutathione peroxidase GPX4 (Homo sapiens) (UniProt P36969); assay: Primary qHTS Assay for Inhibitors of Recombinant Selenoprotein Glutathione Peroxidase 4 (GPX4) (AID 1845192); further: nearly all actives have a fitted effect of over 65% in size; on activity change, negative = inhibition: series mostly up to about 50 µM; on the % scale 0 is the no-effect control and ±100 the full control effect
In short: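 NADPH consumption followed by fluorescence at 340/450 nm, t=0 and after 15 min at room temperature. Reaction started with cumene hydroperoxide (0.5 mM final) after 30 min compound–GPX4 preincubation; final 200 nM GPX4, 100 nM GR, 1 mM GSH, 0.5 mM NADPH.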

Sequence of Phospholipid hydroperoxide glutathione peroxidase GPX4 (Homo sapiens) (P36969 whole entry, looked up): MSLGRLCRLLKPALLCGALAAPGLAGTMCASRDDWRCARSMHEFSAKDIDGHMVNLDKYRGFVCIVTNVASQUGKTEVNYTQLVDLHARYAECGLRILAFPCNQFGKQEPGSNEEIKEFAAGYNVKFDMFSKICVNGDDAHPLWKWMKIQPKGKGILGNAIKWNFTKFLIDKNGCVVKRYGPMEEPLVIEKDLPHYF
Sequence of Glutathione peroxidase 1 (Homo sapiens) (P07203 whole entry, looked up): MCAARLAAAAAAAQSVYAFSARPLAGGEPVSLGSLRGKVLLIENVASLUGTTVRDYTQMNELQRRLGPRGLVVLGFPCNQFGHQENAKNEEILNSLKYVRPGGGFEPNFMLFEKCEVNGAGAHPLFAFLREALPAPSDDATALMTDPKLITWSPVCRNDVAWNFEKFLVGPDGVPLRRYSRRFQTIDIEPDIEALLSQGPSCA

COCCN1CCC(C(=O)NO)(S(=O)(=O)c2ccc(Oc3ccc(OC(F)(F)F)cc3)cc2)CC1
inactive: Potency [1] | Potency [2] | Potency [3] | Potency [4] | Potency [5]

C/C=C(\C)C(=O)OCC1OC(OCC2OC(OC3(CO)OC(CO)C(O)C3O)C(O)C(O)C2O)C(O)C(O)C1O (stereo not drawn)
inactive: Potency [1] | Potency [2] | Potency [4]

C=C(C)[C@H]1CC[C@]2(C(=O)O)CC[C@]3(C)C(CCC4[C@@]5(C)CCC(=O)C(C)(C)C5CC[C@]43C)C12 (stereo partly drawn)
inactive: Potency [1] | Potency [2] | Potency [4] | Potency [5]

COC(=O)[C@]1(C)CCC[C@@]2(C)[C@@H]3CC[C@@H]4C[C@@]3(CC[C@@H]21)C[C@H]4C(=O)O
inactive: Potency [1] | Potency [2] | Potency [3] | Potency [4] | Potency [5]

CC(=O)OCC1OC(OC2COC(OC3COC(OC4C(OC5C(CO)OC(OC6CCC7(C)C(CCC8(C)C7CC=C7C9CC(C)(C)CCC9(C(=O)OC9OC(CO)C(O)C(O)C9OC9OCC(OC%10OCC(O)(CO)C%10O)C(O)C9O)C(O)CC78C)C6(C)C)C(O)C5O)OCC(O)C4O)C(O)C3O)C(O)C2O)C(OC(=O)/C=C/c2ccccc2)C(O)C1OC(C)=O (stereo not drawn)
inactive: Potency [1] | activity change, negative = inhibition [2] 4.52% [at 6.45 µM] | activity change, negative = thiol reactive [3] 153% [at 6.41 µM] | activity, negative = inhibition [4] 4.35% [at 6.45 µM] | redox activity (% of DA3003) [5] -4.05% [at 6.41 µM]

C[C@@H]1O[C@@H](O[C@H]2[C@@H]3C=CO[C@@H](O[C@@H]4O[C@H](CO)[C@@H](O)[C@H](O)[C@H]4O)[C@@H]3[C@@]3(CO)O[C@@H]23)[C@H](O)[C@H](O)[C@H]1OC(=O)/C=C/c1ccc(O)cc1
inactive: Potency [1] | Potency [2] | Potency [4] | Potency [5]

NC[C@@H]1O[C@@H](O[C@@H]2[C@@H](O[C@@H]3O[C@H](CO)[C@@H](O)[C@H]3O)[C@H](O)[C@@H](N)C[C@H]2N)[C@@H](N)[C@H](O)[C@H]1O
inactive: Potency [1] | outcome [2] inactive [at 11.6 µM] | activity change, negative = thiol reactive [3] -13.5% [at 11.5 µM] | activity, negative = inhibition [4] 0% [at 11.6 µM] | redox activity (% of DA3003) [5] -8.2% [at 11.5 µM]

CCOC(=O)CSc1nc2c(sc3ccccc32)c(=O)n1CCCN1CCCC1
inactive: Potency [1] | Potency [2] | Potency [3] | Potency [4]

C[C@H]1CC[C@@]2(OC1)O[C@H]1CC3C4CC[C@H]5C[C@@H](O)CC[C@]5(C)C4CC(=O)[C@]3(C)[C@H]1[C@@H]2C (stereo partly drawn)
inactive: Potency [1] | Potency [2] | Potency [3] | Potency [4] | Potency [5]

CC(=O)NC(C(=O)OC1CCC(C)(C)C2CC=C3C(=O)OCC3C12C)C(C)C (stereo not drawn)
inactive: Potency [1] | Potency [2] | Potency [3] | Potency [4] | Potency [5]

C/C=C(/C)C(=O)OC1CC(C)(C)CC2C3=CCC4C5(C)CCC(OC6OC(C)C(OC7OC(C(=O)O)C(O)C(OC8OC(CO)C(O)C(O)C8OC8OC(CO)C(O)C(O)C8O)C7O)C(O)C6O)C(C)(C)C5CCC4(C)C3(C)C(OC(=O)/C=C/C=C/C=C/CCC)C(OC(C)=O)C12CO (stereo not drawn)
inactive: Potency [1] | activity change, negative = inhibition [2] 1.89% [at 11.6 µM] | activity change, negative = thiol reactive [3] 260% [at 11.5 µM] | activity, negative = inhibition [4] -1.65% [at 11.6 µM] | redox activity (% of DA3003) [5] 13.7% [at 11.5 µM]

CCC(C)/C=C(C)/C=C/C1=CC2=C(Cl)C(=O)C(C)(OC(C)=O)C(=O)C2=CN1C(CCCN=C(N)N)C(=O)O (stereo not drawn)
inactive: Potency [1] | Potency [2] | Potency [4] | Potency [5]
active: Potency [3] 1.03 µM

CC1CCC23COC(=O)C2=CC(O)CC3C1(C)CCc1ccoc1 (stereo not drawn)
inactive: Potency [1] | Potency [2] | Potency [3] | Potency [4] | Potency [5]

COC(=O)c1ccccc1O[C@@H]1O[C@H](CO[C@@H]2OC[C@@H](O)[C@H](O)[C@H]2O)[C@@H](O)[C@H](O)[C@H]1O
inactive: Potency [1] | Potency [2] | Potency [4] | Potency [5]
active: Potency [3] 5.19 µM

O=S(=O)(O)c1ccc(Nc2ncnc3c2ncn3[C@@H]2O[C@H](CO)[C@@H](O)[C@H]2O)cc1
inactive: Potency [6] | Potency [2] | Potency [3] | Potency [4]

NC1=NC2(c3cc(NC(=O)c4ccc(F)cn4)ccc3F)COCC2CS1 (stereo not drawn)
inactive: Potency [6] | Potency [2] | Potency [3] | Potency [4] | Potency [5]

COc1cc(O)cc(O[C@@H]2O[C@H](CO)[C@@H](O[C@@H]3OC[C@](O)(CO)[C@H]3O)[C@H](O)[C@H]2O)c1OC
inactive: Potency [1] | Potency [2] | Potency [4] | Potency [5]

CCN(CCN(C)C)C(=O)CNCc1cc(C(N)=O)ccn1
inactive: Potency [6] | Potency [2] | Potency [3] | Potency [4] | Potency [5]
